Data: PubChem BioAssay AID1851 (National Center for Advancing Translational Sciences (NCATS), 2009)
In all, about 16,000 compounds went through this assay and about 5,800 (36%) were called active. Roughly 23% stayed inconclusive and do not appear here. Some of the results follow. Values without a mark were called inactive. Calls follow the shape of the dose curve; as a rule, active = well fitted curve in the direction sought with a large enough effect; inconclusive = small, poorly fitted or top-dose-only effect, or effect the other way; inactive = no such curve, though single readings can be large or run the other way.

These compounds were tested against Cytochrome P450 2C19 (Homo sapiens) (UniProt P33261) (assay: Cytochrome panel assay with activity outcomes). Conditions: recombinant CYP, pro-luciferin dealkylation, luminescence, p450-cyp2c19; series mostly up to 57.1 µM.
% is scaled to controls: 0 for no effect and ±100 for the full control effect.

Sequence of Cytochrome P450 2C19 (Homo sapiens) (P33261 whole entry, looked up): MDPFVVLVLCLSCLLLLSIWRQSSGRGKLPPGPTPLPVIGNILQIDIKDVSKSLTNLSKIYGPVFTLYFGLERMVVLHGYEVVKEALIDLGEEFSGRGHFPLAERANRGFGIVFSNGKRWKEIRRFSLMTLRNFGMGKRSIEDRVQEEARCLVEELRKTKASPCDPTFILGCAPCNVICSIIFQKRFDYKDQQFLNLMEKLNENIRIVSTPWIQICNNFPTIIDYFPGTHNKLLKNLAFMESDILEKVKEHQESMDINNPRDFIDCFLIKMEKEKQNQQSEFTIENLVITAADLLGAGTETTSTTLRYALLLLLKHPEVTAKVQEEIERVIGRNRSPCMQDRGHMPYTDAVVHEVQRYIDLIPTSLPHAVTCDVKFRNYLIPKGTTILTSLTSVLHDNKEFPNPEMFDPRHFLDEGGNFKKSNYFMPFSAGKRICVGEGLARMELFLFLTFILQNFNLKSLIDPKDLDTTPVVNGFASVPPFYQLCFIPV

SMILES	AC50	activity, negative = inhibition
CC(=O)Nc1ccc(S(=O)(=O)NCC2CCC(C(=O)NCCC(C)C)CC2)cc1 (stereo not drawn)	31.6 µM (active)	–
O=C(/C=C/c1cccc([N+](=O)[O-])c1)NCCN1CCOCC1	inactive	–
CCOc1cc(C2NN=C(c3ccccc3)S2)ccc1OCc1ccccc1Cl (stereo not drawn)	5.01 µM (active)	–
c1ccc2c(c1)nnn2CN1CCOCC1	–	22.7% [at 11.4 µM]
COc1cc(C2SCCCCCCCCCCSC(c3ccc(O)c(OC)c3)SCCCCCCCCCCS2)ccc1O (stereo not drawn)	–	20.3% [at 11.4 µM]
O=C(NC(Cc1ccccc1)C(=O)O)/C(=C\c1ccco1)NC(=O)c1ccc(Br)cc1 (stereo not drawn)	inactive	–
Cc1cc(=Nc2ccc3c(c2)c(N)cc(C)[n+]3C)nc(N)n1C	–	35.5% [at 11.4 µM]
Nc1c2c(nc3ccccc13)CCC[C@H]2O	inactive	–
COc1ccccc1CCn1c(=O)c(-c2ccc(Cl)cc2)nc2cncnc21	0.398 µM (active)	–
CNc1nc(-c2cccc(C#N)c2)nc2ccccc12	7.94 µM (active)	–
O=c1[nH]c(=O)n([C@@H]2C[C@H](O)[C@H](CO)O2)cc1C(F)(F)F	–	-2.44% [at 25.6 µM]
COC(=O)C1=C(C)NC2=C(C(=O)CCC2)C1c1cn(Cc2ccc(Cl)cc2Cl)nc1-c1ccccc1 (stereo not drawn)	2.24 µM (active)	–
CCCCCN(CCCCC)C(=O)[C@H](CCC(=O)O)NC(=O)c1ccc(Cl)c(Cl)c1	inactive	–
O=C(CCCN1C(=O)c2cccc3cccc(c23)C1=O)N1CCc2ccccc2C1	3.98 µM (active)	–
OC[C@@H]1O[C@@H](N2CCN([C@@H]3O[C@@H](CO)[C@@H](O)[C@H](O)[C@H]3O)CC2)[C@@H](O)[C@H](O)[C@H]1O	–	29.2% [at 11.4 µM]
Cc1ccccc1C(=O)NNC(=O)c1ccoc1C	inactive	–
CC[C@H](C)[C@@H]1O[C@]2(CC[C@@H]1C)C[C@H]1C[C@H](CC=C(C)[C@@H](O[C@H]3C[C@H](OC)[C@H](O[C@H]4C[C@H](OC)[C@H](O)[C@H](C)O4)[C@H](C)O3)[C@@H](C)C=CC=C3CO[C@@H]4[C@@H](O)C(C)=C[C@H](C(=O)O1)[C@@]34O)O2	inactive	–
O=C(C/C=N/OCc1ccc(F)cc1Cl)c1cnc(-c2ccccc2)s1	1.26 µM (active)	–
C[C@@H](C[N+](C)(C)C)OC(N)=O	inactive	–
COc1ccc(/C(C)=N/NC(=O)c2ccc(CSc3cccc4cccnc34)cc2)cc1OC	2.51 µM (active)	–
O=C(NCC1CCCO1)C1c2ccccc2C(=O)N1Cc1ccc2c(c1)OCO2 (stereo not drawn)	inactive	–
Cc1cccc(CNc2ncnc3ccc(-c4ccc5c(c4)OCO5)cc23)c1	5.01 µM (active)	–
O=C(O)[C@@H](O)[C@@H](O)[C@@H](O)[C@@H](O)c1nc2ccccc2s1	3.16 µM (active)	–
CNc1nc(C)cc(C)c1S(=O)(=O)c1ccc(C)cc1	0.631 µM (active)	–
N[C@@H](CO)C(=O)O	inactive	–

SMILES	AC50	activity, negative = inhibition
COc1ccc2[nH]cc(CCNc3nc(-c4ccc(C(=O)N(C)C)cc4)nc4ccccc34)c2c1	3.16 µM (active)	–
NC(=O)Cn1c(=O)n(Cc2ccco2)c(=O)c2c3c(sc21)CCCCC3	2.82 µM (active)	–
C[C@H]1CCCC=CC2C[C@H](OC(=O)CN(C)C)C[C@@H]2[C@@H](O)/C=C\C(=O)O1 (stereo partly drawn)	–	8.1% [at 11.4 µM]
COC(=O)C/C=C\[C@@H](C)[C@@H](/C=N\OC[C@@H](O)[C@H]1O[C@H]2OC(C)(C)O[C@H]2[C@@H]1O)OC	–	-19.4% [at 11.4 µM]
O=C(Nc1cc(C(=O)Nc2ccc(S(=O)(=O)O)cc2S(=O)(=O)O)cc(C(=O)Nc2ccc(S(=O)(=O)O)cc2S(=O)(=O)O)c1)Nc1cc(C(=O)Nc2ccc(S(=O)(=O)O)cc2S(=O)(=O)O)cc(C(=O)Nc2ccc(S(=O)(=O)O)cc2S(=O)(=O)O)c1	inactive	–
C=CCN1CCc2c(cc(O)c(O)c2Cl)[C@H](c2ccccc2)C1	inactive	–
COCC(=O)N1CCC[C@@]2(CCN(Cc3nccs3)C2)C1	inactive	–
CN(CC(=O)O/N=C(\N)c1ccccn1)S(=O)(=O)c1ccccc1	inactive	–
CC(C)(Oc1ccc(Cl)cc1)C(=O)Nc1ccncc1	0.0562 µM (active)	–
O=C(N/N=C(\c1ccccc1)c1cccnc1)C(O)(c1ccccc1)c1ccccc1	inactive	–
CCn1c(SC)nnc1C1CCN(S(=O)(=O)c2ccc(OC)cc2)CC1	inactive	–
CCOc1ccc(-n2ccnc2SCC(=O)Nc2nnc(C)s2)cc1	inactive	–
COc1ccc(NC(=S)N(CCc2nc3cc(C)c(C)cc3[nH]2)Cc2cccnc2)cc1	14.1 µM (active)	–
COC(=O)[C@H]1C[C@@H]1[C@H](NC(=O)c1ccccc1)c1ccccc1	7.94 µM (active)	–
O=C(c1cccc(F)c1)N1CCC2(CC1)CCN(c1ccc(-c3ccccc3)cc1)CC2	inactive	–
COc1ccc(C2=CSC(/N=C/c3ccc(F)cc3)=NN2)cc1	17.8 µM (active)	–
Clc1ccc2c(N3CCC(CCC4CCN(c5ncnc6cc(Cl)ccc56)CC4)CC3)ncnc2c1	–	-1.06% [at 11.4 µM]
COC(=O)Cn1c(CN(Cc2ccccc2)Cc2ccccc2)nc2c1c(=O)[nH]c(=O)n2C	28.2 µM (active)	–
CCOC(=O)c1c(NC(=S)NC(=O)c2cnn(CC)c2)sc2c1CCC(C)C2 (stereo not drawn)	inactive	–
CN1C(=O)/C(=C\c2ccccc2)Sc2ccc(C(=O)N3CCN(c4ccccn4)CC3)cc21	3.98 µM (active)	–
O=C(CN1CCN(c2ccc(Cl)cc2)CC1)Nc1cccc(F)c1	5.01 µM (active)	–
CCOc1c2ccc(C(=O)NCc3cc(C(F)(F)F)cc(C(F)(F)F)c3)cc2nn1C	28.2 µM (active)	–
CC(=O)c1cc(C#N)c(Oc2cccc(C(F)(F)F)c2)nc1C	11.2 µM (active)	–
COc1cc(/C=N\NC(=O)C2C(=O)NCC2c2ccccc2)cc(OC)c1O (stereo not drawn)	inactive	–
O=C1NCCN1Cc1ccccc1F	20 µM (active)	–

SMILES	AC50	activity, negative = inhibition
Cc1sc(NC(=O)C2CCCCC2C(=O)O)c(C(N)=O)c1C (stereo not drawn)	inactive	–
Cc1cc(CNC(=O)[C@H]2C[C@@H]2[C@H](NP(=O)(c2ccccc2)c2ccccc2)c2ccccc2)nn1C	inactive	–
COCCNc1ncnc2ccc(-c3ccccc3OC)cc12	5.01 µM (active)	–
O=C(Nc1cccc(Br)c1)/C(=C\c1cccnc1)NC(=O)c1ccco1	inactive	–
C#CCSc1nnc(-c2sc3ccccc3c2Cl)o1	inactive	–
COc1cccc(Nc2ncc3nc(-c4ccccc4)c(=O)n(C)c3n2)c1	inactive	–
CC1(C)OC(C(N)=O)C(C(N)=O)O1 (stereo not drawn)	inactive	–
COc1cc(/C=N\Nc2ccc([N+](=O)[O-])cc2)ccc1OCC(=O)Nc1ccc(C)c(C)c1	3.98 µM (active)	–
O=C(c1cccc(F)c1)N1CCC2(CC1)CN(Cc1ccccc1)C2	inactive	–
N#Cc1c(-n2ccnc2)cccc1-n1ccnc1	2.24 µM (active)	–
O=C(Nc1ccc2nc(-c3ccc(Br)o3)[nH]c2c1)c1ccco1	22.4 µM (active)	–
CC(C)(C)NCC[C@@H](O)c1cc(C(F)(F)F)nc2c(C(F)(F)F)cccc12	–	-11% [at 11.4 µM]
CSc1nc2ccccc2cc1/C=C(\C#N)c1cccc(Cl)c1	15.8 µM (active)	–
CN1CCCC2(CCN(C(=O)c3cnccn3)CC2)C1	inactive	–
CCc1ccc(N2CC(C)Cn3c2nc2c3c(=O)n(CCN3CCOCC3)c(=O)n2C)cc1 (stereo not drawn)	inactive	–
Cc1noc(NS(=O)(=O)c2ccc(N/C=C/C(=O)c3ccc4c(c3)OCO4)cc2)c1C	inactive	–
CN1C(=O)C[C@H](c2ccccc2)C1=O	inactive	–
COc1cc(C2C(=O)N(C3CCCC3)CC(=O)N2Cc2ccco2)ccc1OC(C)C (stereo not drawn)	4.47 µM (active)	–
CCc1c(C(=O)NCc2ccc3c(c2)OCO3)[nH]c(C)c1C(C)=O	7.08 µM (active)	–
Cc1nc2c3cnn(-c4ccc(C)c(C)c4)c3ncn2n1	10 µM (active)	–
O=C(C1CCN(S(=O)(=O)c2cccc3nsnc23)CC1)N1CCCc2ccccc21	2 µM (active)	–
COC(=O)CNC(=O)CN1C(=O)N(c2ccc(Cl)cc2)C(N(O)C(=O)Nc2ccc(Cl)cc2)C1(C)C (stereo not drawn)	14.1 µM (active)	–
c1ccc(/C(=N/Nc2nc3ccccc3s2)c2ccccn2)cc1	–	-42.9% [at 11.4 µM]
CO[C@H]1COC(=O)[C@@H](C)COC(=O)[C@@H](Cc2ccccc2)NC(=O)C/C=C\[C@H]1C	–	10.6% [at 11.4 µM]
Clc1ccccc1CSc1nnc(/C=C/c2ccccc2)o1	6.31 µM (active)	–

SMILES	AC50	activity, negative = inhibition
COc1ccc(-c2nc3cnc(N4CCN(C)CC4)nc3n(C)c2=O)cc1	inactive	–
O=S(=O)(c1ccccc1)N1N=C(c2cccs2)CC1c1ccc(Br)cc1 (stereo not drawn)	2 µM (active)	–
COC(=O)N1CCC2(CCN(Cc3ccccc3OC)CC2)CC1	inactive	–
COc1ccccc1-c1ccc2ncnc(NCc3cccnc3)c2c1	0.00794 µM (active)	–
O=C(NNC(=O)c1ccccc1O)c1ccc(Cl)cc1	inactive	–
C=CCNc1sc(C(=O)c2ccc(C)cc2)c(N)c1C#N	7.08 µM (active)	–
Oc1c(Cl)cc(C(c2cc(Cl)c(O)c(Cl)c2)C(c2cc(Cl)c(O)c(Cl)c2)c2cc(Cl)c(O)c(Cl)c2)cc1Cl	2.51 µM (active)	–
COc1ccc2nc(SCC(=O)c3ccco3)[nH]c2c1	14.1 µM (active)	–
CC1CCN(C(=O)c2ccc(COc3ccccc3Cl)o2)CC1	8.91 µM (active)	–
Cc1ccc([N+](=O)[O-])cc1NC(=S)NC(=O)C(C)(C)C	2 µM (active)	–
N#Cc1cccc(-c2nccc(-n3ccnc3)n2)c1	7.94 µM (active)	–
O=C(O)c1nnsc1-c1csnn1	–	-19.5% [at 11.4 µM]
CNc1ccnc(-c2ccccc2OC)n1	inactive	–
CCCCN(c1ccccc1)c1ncnc2c1cnn2C	–	-9.3% [at 11.4 µM]
CN(C)c1ccc(N=Cc2nc(-c3ccccc3)oc2O)cc1	1.78 µM (active)	–
Cc1cnc(CNc2ccnc(-c3c(C)noc3C)n2)cn1	inactive	–
COc1ccc(NC(=O)CSc2ccc3c4c(cccc24)C(=O)c2ccccc2-3)cc1	0.708 µM (active)	–
COc1cccc([C@H](O)Cn2cc(-c3cccc(CON=C(C)C)c3)nn2)c1	–	-19.8% [at 11.4 µM]
CC(C)CO/N=C1/[C@H]2O[C@@H]2[C@@H](O)[C@H]2[C@H]1CCn1c(=O)n(-c3ccccc3)c(=O)n12	–	15.7% [at 11.4 µM]
CCOC(=O)c1c(C)oc2c1cc(O)c1ccccc12	3.55 µM (active)	–
CN1CCN(c2ncncc2-c2ccc(C(=O)N(C)C)cc2)CC1	inactive	–
C=C1CC[C@H](O)C/C1=C/C=C1\CCC[C@]2(C)[C@H]1CC[C@H]2[C@@H](C)/C=C\[C@@H](C)C(C)C	inactive	–
CO[C@@H]1COC(=O)[C@@H](C)NC(=O)C/C=C\[C@@H](C)[C@H](NS(=O)(=O)c2ccc(C)cc2)COC(=O)[C@H](C)NC(=O)C/C=C\[C@H]1C	–	1.72% [at 11.4 µM]
